How the values were obtained:
Assay in all cases: thermal shift delta Tm vs DMSO control; higher = stronger stabilization (binding)
Settings in all cases: 12.5 µM; protein concentration 2 µM
LOC_OS04G57630-cb004 = tested on: LOC_OS04G57630-cb004
In short: (§1)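 Compounds dissolved in DMSO were added to purified rice kinase domain constructs, which had been expressed in E. coli, for differential scanning fluorimetry. Each well held 19.5 μl of 2 μM kinase in 100 mM potassium phosphate pH 7.5, 150 mM NaCl, 10% glycerol and 5 × SYPRO Orange. Fluorescence was followed from 25°C to 95°C at a rate of 0.05°C/s. Shifts in Boltzmann-fitted melting temperature are triplicate means relative to DMSO-only protein.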

LOC_OS05G07850-cb002 = tested on: LOC_OS05G07850-cb002
In short: as §1

LOC_OS05G16824-cb004 = tested on: LOC_OS05G16824-cb004
In short: as §1

LOC_OS05G28520-cb001 = tested on: LOC_OS05G28520-cb001
In short: as §1

LOC_OS05G30820-cb001 = tested on: LOC_OS05G30820-cb001
In short: as §1

LOC_OS05G43570-cb004 = tested on: LOC_OS05G43570-cb004
In short: as §1

LOC_OS06G16330-cb003 = tested on: LOC_OS06G16330-cb003
In short: as §1

LOC_OS06G22820-cb001 = tested on: T1, LOC_OS06G22820-cb001
T1 sequence (whole entry): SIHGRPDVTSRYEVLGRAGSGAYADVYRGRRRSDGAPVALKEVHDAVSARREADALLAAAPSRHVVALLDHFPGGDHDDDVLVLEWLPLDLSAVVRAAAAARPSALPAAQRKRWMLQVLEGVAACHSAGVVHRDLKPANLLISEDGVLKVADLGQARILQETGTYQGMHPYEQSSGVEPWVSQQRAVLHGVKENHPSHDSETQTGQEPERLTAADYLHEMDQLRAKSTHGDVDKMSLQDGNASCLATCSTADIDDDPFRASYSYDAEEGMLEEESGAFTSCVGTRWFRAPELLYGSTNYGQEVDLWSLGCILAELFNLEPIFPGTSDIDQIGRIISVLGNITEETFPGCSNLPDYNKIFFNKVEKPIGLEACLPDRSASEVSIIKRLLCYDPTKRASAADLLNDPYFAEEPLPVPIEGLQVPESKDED
In short: as §1

LOC_OS07G06570-cb004 = tested on: LOC_OS07G06570-cb004
In short: as §1

LOC_OS07G07230-cb001 = tested on: LOC_OS07G07230-cb001
In short: as §1

Chain of LOC_OS06G16330-cb003 (as listed by the source): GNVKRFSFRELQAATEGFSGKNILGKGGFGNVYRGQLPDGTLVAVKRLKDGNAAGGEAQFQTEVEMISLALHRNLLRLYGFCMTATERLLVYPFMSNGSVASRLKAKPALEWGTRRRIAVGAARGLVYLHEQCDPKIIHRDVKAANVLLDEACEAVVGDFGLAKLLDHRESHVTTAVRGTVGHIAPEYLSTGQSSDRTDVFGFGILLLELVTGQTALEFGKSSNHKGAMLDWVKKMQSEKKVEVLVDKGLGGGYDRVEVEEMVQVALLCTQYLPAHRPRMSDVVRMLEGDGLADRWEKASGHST

| Compound | thermal shift delta Tm (LOC_OS04G57630-cb004) [°C] | thermal shift delta Tm (LOC_OS05G07850-cb002) [°C] | thermal shift delta Tm (LOC_OS05G16824-cb004) [°C] | thermal shift delta Tm (LOC_OS05G28520-cb001) [°C] | thermal shift delta Tm (LOC_OS05G30820-cb001) [°C] | thermal shift delta Tm (LOC_OS05G43570-cb004) [°C] | thermal shift delta Tm (LOC_OS06G16330-cb003) [°C] | thermal shift delta Tm (LOC_OS06G22820-cb001) [°C] | thermal shift delta Tm (LOC_OS07G06570-cb004) [°C] | thermal shift delta Tm (LOC_OS07G07230-cb001) [°C] |
| --- | --- | --- | --- | --- | --- | --- | --- | --- | --- | --- |
| CC(C)Nc1cc(-c2c[nH]c(C(=O)N[C@H](CO)c3cccc(Cl)c3)c2)c(Cl)cn1 | -0.02 | 2.27 | -2.75 | 0.6 | 0.63 | 0.49 | 0.62 | 0.65 | 1.26 | -0.16 |
| CCn1c2ccccc2c2cc(Nc3ccnc(NCCCN4CCOCC4)n3)ccc21 | 0.23 | 3.68 | -1.41 | 0.55 | 0.41 | 0.2 | 0.02 | 0.32 | 1.17 | 0.72 |
| CN1CCN(c2nc(C3=C(c4c[nH]c5ccccc45)C(=O)NC3=O)c3ccccc3n2)CC1 [Sotrastaurin] | -0.06 | 5.2 | 1.64 | 0.09 | 0.74 | 1.24 | 0.19 | 0.49 | 0.81 | -0.05 |
| CN(C)CCOc1ccc(-c2nc(-c3ccncc3)c(-c3ccc4c(c3)CC/C4=N\O)[nH]2)cc1 | 0.24 | 1.09 | -2.35 | -0.03 | 0.65 | 0.64 | -0.3 | 0.47 | 0.49 | 0.18 |
| CC(C)(C)c1cc(/C=C(\C#N)C(N)=S)cc(C(C)(C)C)c1O [Tyrphostin AG 879] | -0.19 | 12.1 | -5.25 | 1.25 | 1.1 | 1.09 | 1.66 | 1.38 | 2.77 | 0.65 |
| CC1(C)OCCn2c1nc1c(N3CCOCC3)nc(-c3cnc(N)nc3)nc12 | 0.29 | 1.01 | -0.61 | 0.5 | 0.57 | 0.76 | 2.07 | 0.14 | 1.2 | 0.43 |
| COc1cc(-c2cc(-c3ccc(N4CCNCC4)cc3)cnc2C)cc(OC)c1OC | 0.42 | 3.83 | 0.31 | 0.5 | 0.25 | 0.17 | 2.03 | 0.21 | 0.35 | 0.01 |
| COc1cc2nccc(Oc3ccc(NC(=O)c4cn(C(C)C)c(=O)n(-c5ccc(F)cc5)c4=O)cc3F)c2cc1OC | 0.32 | 11.1 | 2.27 | 0.34 | -0.01 | 0.27 | 8.48 | 0.89 | 1.78 | 0.22 |
| COc1ncc(-c2ccc3nccc(-c4ccnnc4)c3c2)cc1NS(=O)(=O)c1ccc(F)cc1F | 0.93 | 6.11 | 2.11 | 0.26 | 0.47 | 0.73 | 2.61 | 0.6 | 0.86 | -0.21 |
| COc1cc(N2CCN(C)CC2)ccc1Nc1nccc(-c2cn(C)c3cnccc23)n1 | 0.55 | 11.8 | -3.65 | 0.25 | 0.38 | 0.32 | 5.31 | 0.11 | 1.53 | 0.44 |
| CN1CCN(c2ccc3nc(-c4c(N)c5c(F)cccc5[nH]c4=O)[nH]c3c2)CC1 [Dovitinib (TKI-258, CHIR-258)] | 1.24 | 6.74 | 12.6 | 1.08 | 0.71 | 0.77 | 3.64 | 0.56 | 1.13 | 0.36 |
| CC(C)(O)CNc1ncc(-c2ccnc(Nc3ccnc(Cl)c3)n2)c(CC2CC2)n1 | 0.07 | 7.44 | 0.09 | 0.75 | 0.41 | 0.5 | 4.77 | 0.62 | 0.78 | 0.71 |
| C=CC(=O)Nc1cccc(Nc2nc(Nc3ccc(N4CCN(C(C)=O)CC4)cc3OC)ncc2C(F)(F)F)c1 [Rociletinib (CO-1686, AVL-301)] | 0.55 | 10.2 | 4.44 | 0.98 | 0.73 | 0.4 | 4.77 | 0.68 | 1.54 | 1.09 |
| CC(C)n1ncnc1-c1cn2c(n1)-c1ccc(O[C@@H](C)C(N)=O)cc1OCC2 | -0.03 | -0.96 | -0.54 | 0.38 | 0.25 | 0.23 | -0.02 | 0.43 | 0.88 | 0.22 |
| CC(C)(C)NC(=O)c1cncn1C1CCN(c2ccc(-c3nnc(C(F)(F)F)o3)cn2)CC1 | -0.11 | 0.05 | 0.92 | -0.42 | 0.02 | -0.06 | -0.23 | 0.29 | 1.08 | 0.57 |
| CONC(=O)c1ccccc1Nc1cc(Nc2cc(C)nn2C(C)C)ncc1Cl | 0.41 | 5.58 | 8.82 | 0.25 | 0.17 | 0.39 | 6.46 | 0.47 | 1.77 | 0.55 |
| CNc1nc(Nc2cn(C(C)(C)C#N)nc2C)ncc1C(F)(F)F | 0.21 | 3.12 | 1.76 | 0.47 | 0.36 | 0.56 | 0.81 | 0.4 | 0.68 | -0.13 |
| CC(C)(CO)n1cc(C(=O)c2cncc(NC(=O)Cc3ccc(Cl)cn3)c2)c2cnc(N)nc21 | 0.34 | 5.09 | -0.67 | 0.14 | 0.02 | 0.18 | 2.22 | 0.45 | 1.47 | 0.34 |
| C=CC(=O)Nc1ccc2ncnc(Nc3cccc(Br)c3)c2c1 | 0.39 | 0.86 | -2.41 | -0.05 | 0.56 | 0.31 | -0.95 | 0.64 | 0.91 | 0.32 |
